ChEMBL document CHEMBL3988442, “University of Dundee, Small-Polar-MMV Screening Library” (2021)
For some assays here: Potency and affinity values are given separately.

How the values were obtained:
Set-up in all cases: scale not given: direction of the effect not stated beside the values
[1] = molecular target: Protein translocase subunit SecA (Escherichia coli (strain K12)) (UniProt P10408); experiment: Assay to Identify E. coli SecA ATPase Inhibitors; assay type: functional; conditions: 30 µM
[2] = molecular target: T1, Ubiquitin-activating enzyme e1, putative (Leishmania donovani (strain BPK282A1)) (UniProt E9BSI1); experiment: Leishmania donovani Ubiquitin Activating Enzyme (LdE1); assay type: functional; conditions: 30 µM
T1 sequence (whole entry): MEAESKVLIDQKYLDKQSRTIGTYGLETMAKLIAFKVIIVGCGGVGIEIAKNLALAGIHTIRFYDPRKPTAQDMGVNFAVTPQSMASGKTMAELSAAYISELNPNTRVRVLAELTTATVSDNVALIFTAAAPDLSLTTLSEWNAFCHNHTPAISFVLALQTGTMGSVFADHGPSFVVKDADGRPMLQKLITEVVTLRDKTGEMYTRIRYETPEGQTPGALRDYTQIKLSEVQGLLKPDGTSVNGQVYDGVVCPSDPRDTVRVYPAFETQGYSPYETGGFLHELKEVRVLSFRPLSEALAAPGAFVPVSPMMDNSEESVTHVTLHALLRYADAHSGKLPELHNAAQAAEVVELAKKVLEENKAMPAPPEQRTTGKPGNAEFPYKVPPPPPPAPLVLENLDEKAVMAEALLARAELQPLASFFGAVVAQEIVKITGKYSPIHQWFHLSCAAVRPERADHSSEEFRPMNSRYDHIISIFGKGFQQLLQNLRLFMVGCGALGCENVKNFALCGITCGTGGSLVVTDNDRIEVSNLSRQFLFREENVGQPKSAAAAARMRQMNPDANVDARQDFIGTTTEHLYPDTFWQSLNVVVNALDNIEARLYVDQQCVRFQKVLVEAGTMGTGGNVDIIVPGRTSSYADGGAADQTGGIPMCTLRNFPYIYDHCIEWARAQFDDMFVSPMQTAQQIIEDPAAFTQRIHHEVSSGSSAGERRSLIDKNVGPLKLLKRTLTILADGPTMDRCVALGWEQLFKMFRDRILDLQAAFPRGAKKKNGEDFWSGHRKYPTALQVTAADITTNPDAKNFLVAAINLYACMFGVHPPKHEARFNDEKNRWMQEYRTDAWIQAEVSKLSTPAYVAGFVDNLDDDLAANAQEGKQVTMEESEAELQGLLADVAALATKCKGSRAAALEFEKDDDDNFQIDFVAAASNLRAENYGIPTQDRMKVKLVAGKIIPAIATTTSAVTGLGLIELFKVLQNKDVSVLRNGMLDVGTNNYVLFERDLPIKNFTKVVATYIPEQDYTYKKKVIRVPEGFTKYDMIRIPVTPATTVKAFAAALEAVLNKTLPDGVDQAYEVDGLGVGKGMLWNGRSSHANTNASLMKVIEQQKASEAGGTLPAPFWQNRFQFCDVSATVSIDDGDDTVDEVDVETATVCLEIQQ

[3] = molecular target: AMP-activated protein kinase, AMPK (Homo sapiens) (UniProt P54646+O43741+P54619+Q9UGJ0+Q9Y478+Q13131+Q9UGI9); experiment: AMP-dependent Kinase enzyme assay. An in vitro enzyme assay that detects ADP turnover that is directly proportional to AMPK activity. This uses naive AMPK that is activated during the assay with MK-8722; assay type: functional; conditions: 30 µM
[4] = molecular target: Sialic acid-binding Ig-like lectin 9 (Homo sapiens) (UniProt Q9Y336); experiment: Hs-Siglec9 ALPHAscreen SOP 20170721; conditions: 10 µM
Trypanosoma cruzi = experiment: Trypanosoma cruzi phosphomannomutase and mannose-1-phosphate guanylyltransferase assay; assay type: functional; conditions: 10 µM
[5] = molecular target: T2, Arginase-2, mitochondrial (Homo sapiens) (UniProt P78540); experiment: in vitro enzyme assay to detect the production of urea directly proportional to the activity of Arginase II; assay type: functional; conditions: 33.3 µM; also: in the data most compounds retested in dose-response had high values
T2 sequence (whole entry): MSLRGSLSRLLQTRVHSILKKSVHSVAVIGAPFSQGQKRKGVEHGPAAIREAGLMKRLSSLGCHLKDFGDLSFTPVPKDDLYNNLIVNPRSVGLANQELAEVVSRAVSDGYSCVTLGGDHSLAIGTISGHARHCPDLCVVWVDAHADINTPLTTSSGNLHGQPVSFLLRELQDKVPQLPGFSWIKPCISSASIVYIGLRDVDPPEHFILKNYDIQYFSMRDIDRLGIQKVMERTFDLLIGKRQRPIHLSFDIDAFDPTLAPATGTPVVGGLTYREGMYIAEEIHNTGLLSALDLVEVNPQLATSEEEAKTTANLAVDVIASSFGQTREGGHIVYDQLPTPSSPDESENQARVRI

[6] = molecular target: T3, Proteasome subunit beta (Trypanosoma cruzi) (UniProt O96673); experiment: Trypanosoma cruzi proteasome chymotrypsin-like activity (TcProtChymo) assay.; also: in the data most compounds retested in dose-response had high values; assay type: functional; conditions: 9.37 µM
T3 sequence (whole entry): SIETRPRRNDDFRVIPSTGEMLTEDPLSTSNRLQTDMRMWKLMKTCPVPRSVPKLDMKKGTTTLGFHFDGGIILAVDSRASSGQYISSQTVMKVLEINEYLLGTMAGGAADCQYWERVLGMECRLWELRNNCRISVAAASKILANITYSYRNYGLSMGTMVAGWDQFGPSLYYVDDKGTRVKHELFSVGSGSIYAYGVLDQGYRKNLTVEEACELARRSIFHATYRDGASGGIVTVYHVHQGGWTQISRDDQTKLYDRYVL

Homo sapiens = species: Homo sapiens; experiment: To identify inhibition of the IFN signalling (Jak-Stat) pathway via expression of an eGFP reporter gene under the control of an IFN-stimulated response element (ISRE) containing MxA promoter.; assay type: functional; conditions: 30 µM
[7] = molecular target: T4, Tyrosyl-tRNA synthetase, putative (Trypanosoma cruzi (strain CL Brener)) (UniProt Q4DSP6); experiment: Trypanosoma cruzi tyrosyl tRNA synthetase (TcYRS) _High Tyrosine SOP; assay type: functional; conditions: 30 µM; also: in the data most compounds retested in dose-response had high values
T4 sequence (whole entry): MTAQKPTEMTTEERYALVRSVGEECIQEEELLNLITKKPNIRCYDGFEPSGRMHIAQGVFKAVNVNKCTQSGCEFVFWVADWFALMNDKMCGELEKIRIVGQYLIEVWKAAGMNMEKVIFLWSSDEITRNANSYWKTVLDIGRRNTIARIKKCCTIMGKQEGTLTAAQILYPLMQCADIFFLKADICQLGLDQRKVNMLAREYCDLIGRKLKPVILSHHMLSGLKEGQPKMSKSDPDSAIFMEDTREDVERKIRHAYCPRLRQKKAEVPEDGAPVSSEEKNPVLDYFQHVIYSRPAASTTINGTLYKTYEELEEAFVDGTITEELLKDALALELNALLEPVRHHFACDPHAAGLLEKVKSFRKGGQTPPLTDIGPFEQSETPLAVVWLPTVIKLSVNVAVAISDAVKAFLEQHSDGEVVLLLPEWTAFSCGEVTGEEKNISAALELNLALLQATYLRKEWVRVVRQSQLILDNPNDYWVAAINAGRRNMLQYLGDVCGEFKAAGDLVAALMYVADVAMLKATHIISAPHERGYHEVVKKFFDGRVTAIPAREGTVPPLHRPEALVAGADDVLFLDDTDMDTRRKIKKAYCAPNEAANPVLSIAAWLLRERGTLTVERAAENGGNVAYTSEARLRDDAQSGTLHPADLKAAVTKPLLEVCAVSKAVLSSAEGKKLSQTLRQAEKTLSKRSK

[8] = molecular target: T4, Tyrosyl-tRNA synthetase, putative (Trypanosoma cruzi (strain CL Brener)); experiment: Trypanosoma cruzi tyrosyl tRNA synthetase (TcYRS) SOP; assay type: functional; conditions: 30 µM
[9] = molecular target: Chromo domain-containing protein 1 (Saccharomyces cerevisiae (strain ATCC 204508 / S288c) (Baker's yeast)) (UniProt P32657); experiment: ScCHD-1 Enzyme Inhibition Assay; assay type: functional; conditions: 30 µM; also: in the data most compounds retested in dose-response had high values
Chain of Chromo domain-containing protein 1 (Saccharomyces cerevisiae (strain ATCC 204508 / S288c) (Baker's yeast)) (P32657 whole entry, the tested form may be a part): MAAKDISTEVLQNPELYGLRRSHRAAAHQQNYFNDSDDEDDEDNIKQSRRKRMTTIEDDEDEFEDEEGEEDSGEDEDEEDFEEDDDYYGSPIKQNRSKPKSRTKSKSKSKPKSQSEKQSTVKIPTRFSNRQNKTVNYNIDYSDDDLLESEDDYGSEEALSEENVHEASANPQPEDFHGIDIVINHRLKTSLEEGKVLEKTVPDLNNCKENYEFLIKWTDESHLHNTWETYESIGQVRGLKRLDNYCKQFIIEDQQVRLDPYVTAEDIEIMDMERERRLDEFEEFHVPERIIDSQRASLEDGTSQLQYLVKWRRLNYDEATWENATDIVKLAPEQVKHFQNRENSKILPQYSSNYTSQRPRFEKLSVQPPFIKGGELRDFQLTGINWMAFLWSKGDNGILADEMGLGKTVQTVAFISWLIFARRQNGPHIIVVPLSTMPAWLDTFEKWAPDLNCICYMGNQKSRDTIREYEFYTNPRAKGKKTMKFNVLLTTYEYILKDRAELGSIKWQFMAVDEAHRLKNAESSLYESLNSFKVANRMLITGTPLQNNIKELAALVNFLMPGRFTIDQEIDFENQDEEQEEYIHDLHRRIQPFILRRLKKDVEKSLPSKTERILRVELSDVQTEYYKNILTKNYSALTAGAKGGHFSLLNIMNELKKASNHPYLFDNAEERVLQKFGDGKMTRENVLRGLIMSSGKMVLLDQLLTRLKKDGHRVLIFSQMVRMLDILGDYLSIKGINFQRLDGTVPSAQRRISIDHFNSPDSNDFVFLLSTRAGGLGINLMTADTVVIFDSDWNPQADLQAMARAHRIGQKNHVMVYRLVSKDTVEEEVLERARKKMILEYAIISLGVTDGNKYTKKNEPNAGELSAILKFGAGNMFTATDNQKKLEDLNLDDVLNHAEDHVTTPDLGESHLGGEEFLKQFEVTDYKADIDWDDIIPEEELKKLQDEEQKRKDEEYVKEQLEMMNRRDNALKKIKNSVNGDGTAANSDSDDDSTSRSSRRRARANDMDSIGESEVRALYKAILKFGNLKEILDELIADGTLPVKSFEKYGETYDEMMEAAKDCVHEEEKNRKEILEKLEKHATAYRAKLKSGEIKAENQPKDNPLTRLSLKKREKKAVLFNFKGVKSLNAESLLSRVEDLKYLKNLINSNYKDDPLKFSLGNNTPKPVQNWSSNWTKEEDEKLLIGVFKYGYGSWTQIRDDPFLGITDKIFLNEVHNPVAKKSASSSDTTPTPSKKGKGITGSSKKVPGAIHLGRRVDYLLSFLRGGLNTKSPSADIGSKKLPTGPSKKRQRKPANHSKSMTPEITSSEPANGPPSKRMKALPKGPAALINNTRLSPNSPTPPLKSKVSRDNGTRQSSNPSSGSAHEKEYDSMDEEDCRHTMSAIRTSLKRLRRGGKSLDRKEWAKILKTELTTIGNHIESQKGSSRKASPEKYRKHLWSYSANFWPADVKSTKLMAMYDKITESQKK

Chain of Sialic acid-binding Ig-like lectin 9 (Homo sapiens) (Q9Y336 whole entry): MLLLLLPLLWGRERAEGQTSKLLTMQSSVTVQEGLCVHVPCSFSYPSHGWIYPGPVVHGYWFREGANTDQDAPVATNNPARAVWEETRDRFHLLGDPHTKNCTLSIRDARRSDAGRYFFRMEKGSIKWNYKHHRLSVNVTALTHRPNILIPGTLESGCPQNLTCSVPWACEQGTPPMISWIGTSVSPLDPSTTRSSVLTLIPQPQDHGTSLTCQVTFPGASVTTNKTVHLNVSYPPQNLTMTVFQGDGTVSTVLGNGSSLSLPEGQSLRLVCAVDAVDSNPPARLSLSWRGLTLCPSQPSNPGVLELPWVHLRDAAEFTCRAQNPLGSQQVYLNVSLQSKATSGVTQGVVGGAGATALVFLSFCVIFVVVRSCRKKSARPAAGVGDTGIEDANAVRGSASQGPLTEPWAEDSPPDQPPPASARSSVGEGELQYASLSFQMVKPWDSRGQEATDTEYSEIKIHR
Chain of Protein translocase subunit SecA (Escherichia coli (strain K12)) (P10408 whole entry): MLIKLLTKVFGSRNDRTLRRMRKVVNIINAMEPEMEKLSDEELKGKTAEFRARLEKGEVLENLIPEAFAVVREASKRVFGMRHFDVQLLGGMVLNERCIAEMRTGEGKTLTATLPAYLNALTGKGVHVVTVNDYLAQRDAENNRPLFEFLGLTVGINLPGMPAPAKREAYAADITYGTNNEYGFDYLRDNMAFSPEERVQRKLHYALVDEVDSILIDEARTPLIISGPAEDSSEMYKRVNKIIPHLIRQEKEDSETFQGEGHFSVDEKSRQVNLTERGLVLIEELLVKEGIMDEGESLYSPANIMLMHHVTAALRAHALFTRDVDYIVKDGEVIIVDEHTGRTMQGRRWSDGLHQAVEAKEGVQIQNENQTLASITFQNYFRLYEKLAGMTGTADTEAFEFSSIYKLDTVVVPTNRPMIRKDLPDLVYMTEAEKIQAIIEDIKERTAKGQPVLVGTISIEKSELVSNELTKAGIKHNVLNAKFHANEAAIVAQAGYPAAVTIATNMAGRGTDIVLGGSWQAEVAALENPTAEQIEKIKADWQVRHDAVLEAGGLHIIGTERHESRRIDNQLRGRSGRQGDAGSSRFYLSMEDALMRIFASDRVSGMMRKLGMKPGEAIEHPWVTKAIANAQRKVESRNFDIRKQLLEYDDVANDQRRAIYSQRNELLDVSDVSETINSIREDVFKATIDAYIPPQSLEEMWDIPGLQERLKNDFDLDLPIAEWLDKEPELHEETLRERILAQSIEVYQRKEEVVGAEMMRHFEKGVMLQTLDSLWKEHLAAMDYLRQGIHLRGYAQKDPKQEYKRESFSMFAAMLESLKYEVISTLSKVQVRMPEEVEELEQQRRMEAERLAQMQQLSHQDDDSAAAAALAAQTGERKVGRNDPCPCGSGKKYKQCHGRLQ

Compound	Percent Effect [1]	Percent Effect [2]	Percent Effect [3]	Percent Effect [4]	Percent Effect (Trypanosoma cruzi)	Percent Effect [5]	Percent Effect [6]	Percent Effect (Homo sapiens)	Percent Effect [7]	Percent Effect [8]	Percent Effect [9]
Cc1n[nH]cc1C(=O)N1CCCC(n2nnc3cc(F)ccc32)C1 (configuration not stated)	-5.29%	5.33%	7.57%	-0.922%	6.5%	-3.5%	11.7%	5.51%	5.32%	11.5%	-7.34%
O=C(NCc1cc[nH]n1)NC1CCCN(c2ncccn2)C1 (configuration not stated)	-1.16%	10.5%	6.14%	-0.458%	-4.58%	-4.73%	16%	-3.24%	4.25%	13%	-5.61%
CCC1=N[C@@]2(CC[C@@H]3CN(Cc4ccccc4F)C[C@@H]32)C(=O)N1CC	-5.1%	0%	-2.64%	-1.67%	-1.17%	12.5%	18.7%	5.93%	12.9%	18.3%	-6.7%
COCCCN(CCOC)C(=O)Nc1ccc(C)cc1C	-4.88%	-7.89%	-30.8%	-2.12%	-2.63%	3.55%	2.01%	-18.5%	-2.13%	-2.6%	6.01%
CCN(CC(=O)NC(C)C)S(=O)(=O)N1CCC(C)C1 (configuration not stated)	-2.1%	0%	-2.33%	-4.69%	2.05%	1.24%	5.24%	-14.3%	1.07%	6.17%	-6.4%
CN(C)C(=O)Cc1nc(CN2CCOC(Cn3cccn3)C2)cs1 (configuration not stated)	1.53%	0%	-0.58%	-0.357%	-1.46%	0%	10.6%	-2.04%	0%	0%	1.28%
c1cnc(N2C[C@H]3CCN(c4cccnc4)C[C@H]3C2)nc1	-6.23%	-5.41%	-3.42%	-2.92%	-2.15%	-0.417%	26.1%	6.67%	5.94%	13.4%	7.23%
O=C(CN1CCC(C(=O)c2cc(F)ccc2F)CC1)NC1CCCC1	-10.1%	-5.26%	13.8%	-3.6%	-1.46%	5.92%	8.53%	26.2%	1.06%	0%	-3.84%
CCN(CC)C(=O)Nc1cc2c(cc1SC)OCCO2	-0.336%	8.11%	-6.12%	9.01%	3.71%	27.5%	3.47%	-7.38%	4.95%	8.54%	-6.4%
Cc1nn(C)c(N(C)C)c1CNCC(O)COc1ccc(F)cc1 (configuration not stated)	-3.9%	2.74%	-7.44%	-8.06%	-1.57%	0.909%	12.2%	-14.5%	4.3%	12.5%	-3.3%
CCc1nnc2n1CCN(C(=O)c1ccc3nc(C)c(C)nc3c1)C2	-3.88%	1.39%	140%	3.38%	5.34%	-1.32%	20.7%	-6.8%	5.26%	15.4%	-2.97%
CC(=O)c1cc(CC(=O)NCc2c(F)cccc2F)cs1	2.08%	5.41%	-0.986%	2.88%	4.44%	10.5%	2.76%	17.2%	0.529%	7.32%	0.311%
Cc1nc[nH]c1-c1nc2cc(S(=O)(=O)N3CCCC3)ccc2n1C	-4.38%	11%	12.9%	8.67%	6.86%	20%	8.16%	24.3%	7.53%	17.5%	-5.76%
O=C(c1cccc2c1OCCO2)N1CCCC(n2ccnc2)C1 (configuration not stated)	-2.67%	5.26%	2.73%	-0.188%	-9.77%	3.45%	2.17%	13.9%	3.43%	4.88%	3.23%
CN(C)CC(=O)N1CCC2(CC1)CN(c1ccsc1)C(=O)CO2	-9.33%	2.67%	3.11%	-6.49%	-4.33%	-0.233%	3.96%	15.6%	0%	-3.85%	-3.46%
COc1ccc(C(=O)N(Cc2cnn(C)c2)C(C)C)cc1Br	-4.7%	0%	-7.42%	8.74%	6.44%	-2.52%	-1.61%	-4.21%	2.46%	11.1%	-4.6%
Cc1noc(C)c1CCC(=O)N1CCN(CCn2cccn2)CC1	-5.39%	21.9%	-6.91%	19.6%	7.64%	8.18%	8.52%	3.96%	3.23%	17.5%	-5.67%
Cc1nc(COC[C@]23COC[C@H]2CN(Cc2ccoc2)C3)cs1	-4.99%	0%	-4.16%	13.2%	6.94%	0.248%	-2.49%	-33.4%	3.23%	11.1%	-1.94%
CN(C)c1ncnc2c1CCN(CC1CCOC1)CC2 (configuration not stated)	-2.84%	8.11%	4.65%	-0.235%	-3.42%	-2.87%	18.6%	-8.93%	3.24%	15.4%	0.421%
CC(C)N(C)S(=O)(=O)N(C)Cc1ccc2c(c1)OCO2	-6.28%	15.6%	-11.7%	5.6%	10.5%	2.49%	12.7%	13.3%	5.83%	21.9%	-8.74%
Cc1cccc(OCCC(=O)N2CCN(S(=O)(=O)N(C)C)CC2)c1C	1.47%	22.8%	-5.81%	-9.44%	0.661%	-3.42%	8.93%	39.5%	4.43%	16.5%	-13.5%
CCc1nccn1C1CCCN(C(=O)CCc2nccs2)C1 (configuration not stated)	-2%	-5.41%	-10.8%	5.59%	-0.66%	-6.81%	5.77%	1.54%	1.48%	1.24%	-1.72%
